Common to all, as to assay: glycan array binding signal (z-score within array); higher = stronger binding
Common to all, as to settings: glycan notation: IUPAC condensed, linker removed

The target of experiment [1] is Fuc(a1-2)Gal(b1-3)GalNAc(b1-3)Gal(a1-4)Gal(b1-4)Glc. Summed up: (§1)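 From the Consortium for Functional Glycomics database, 3228 arrays were curated, keeping only those whose protein sequence was available. Binding is given as a within-array Z-score averaged across arrays sharing a protein sequence and across linkers. Negative Z-scores can be read as non-binding.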
The target of experiment [2] is Fuc(a1-2)Gal(b1-4)GlcNAc(b1-2)Man. The procedure, abridged: as §1
The target of experiment [3] is Fuc(a1-2)Gal(b1-4)GlcNAc(b1-3)[Fuc(a1-2)Gal(b1-4)GlcNAc(b1-6)]GalNAc. Summed up: as §1
Experiment [4] concerns the target Fuc(a1-2)Gal(b1-4)[Fuc(a1-3)]GlcNAc(b1-3)Gal(b1-4)[Fuc(a1-3)]GlcNAc(b1-3)Gal(b1-4)[Fuc(a1-3)]GlcNAc. Summed up:
as §1

In experiment [5] the target is Fuc(a1-2)[Gal(a1-3)]Gal(b1-3)GalNAc. Summed up:
as §1

Experiment [6] has as its target Fuc(a1-2)[Gal(a1-3)]Gal(b1-3)GlcNAc(b1-3)GalNAc. The procedure, abridged:
as §1

Experiment [7] has as its target Fuc(a1-2)[Gal(a1-3)]Gal(b1-4)GlcNAc(b1-3)[Fuc(a1-2)[Gal(a1-3)]Gal(b1-4)GlcNAc(b1-6)]GalNAc. The procedure, abridged: as §1
In experiment [8] the target is Fuc(a1-2)[Gal(a1-3)]Gal(b1-4)GlcNAc(b1-6)GalNAc. The procedure, abridged:
as §1

Experiment [9] deals with Fuc(a1-2)[GalNAc(a1-3)]Gal(b1-3)GalNAc(a1-3)[Fuc(a1-2)]Gal(b1-4)GlcNAc. Summed up: as §1
In experiment [10] the target is Fuc(a1-2)[GalNAc(a1-3)]Gal(b1-4)[Fuc(a1-3)]GlcNAc(b1-3)GalNAc. The procedure, abridged:
as §1

In the next experiment the target is Fuc(a1-4)GlcNAc. The procedure, abridged:
as §1

Experiment [11] deals with Gal(a1-3)Gal(b1-3)GlcNAc(b1-6)GalNAc. The procedure, abridged: as §1
The target of experiment [12] is Gal(a1-3)Gal(b1-4)GlcNAc(b1-2)Man(a1-3)[Gal(a1-3)Gal(b1-4)GlcNAc(b1-2)Man(a1-6)]Man(b1-4)GlcNAc(b1-4)GlcNAc. The procedure, abridged: as §1
In the next experiment the target is Gal(b1-2)Gal. The procedure, abridged: as §1
Experiment [13] addresses Gal(b1-3)GalNAc(b1-4)Gal(b1-4)Glc. The procedure, abridged: as §1
The target of a further experiment is Gal(b1-3)GlcNAc(b1-2)Man. Summed up:
as §1

Experiment [14] concerns the target Gal(b1-3)GlcNAc(b1-3)Gal(b1-4)GlcNAc(b1-3)Gal(b1-4)GlcNAc(b1-2)[Gal(b1-3)GlcNAc(b1-3)Gal(b1-4)GlcNAc(b1-3)Gal(b1-4)GlcNAc(b1-6)]Man(a1-6)[Gal(b1-3)GlcNAc(b1-3)Gal(b1-4)GlcNAc(b1-3)Gal(b1-4)GlcNAc(b1-2)Man(a1-3)]Man(b1-4)GlcNAc(b1-4)[Fuc(a1-6)]GlcNAc. The procedure, abridged: as §1
Experiment [15] deals with Gal(b1-3)GlcNAc(b1-3)Gal(b1-4)GlcNAc(b1-6)[Gal(b1-3)GlcNAc(b1-3)]Gal(b1-4)Glc. The procedure, abridged:
as §1

Experiment [16] has as its target Gal(b1-3)[Fuc(a1-4)]GlcNAc. The procedure, abridged: as §1
Experiment [17] deals with Gal(b1-4)GlcNAc(b1-2)Man(a1-3)[Gal(b1-4)GlcNAc(b1-2)Man(a1-6)][Gal(b1-4)GlcNAc(b1-4)]Man(b1-4)GlcNAc(b1-4)[Fuc(a1-6)]GlcNAc. Summed up:
as §1

Experiment [18] addresses Gal(b1-4)GlcNAc(b1-2)Man(a1-3)[GlcNAc(b1-4)][Gal(b1-4)GlcNAc(b1-2)Man(a1-6)]Man(b1-4)GlcNAc(b1-4)GlcNAc. The procedure, abridged:
as §1

Experiment [19] addresses Gal(b1-4)GlcNAc(b1-2)Man(a1-6)[GlcNAc(b1-2)Man(a1-3)]Man(b1-4)GlcNAc(b1-4)GlcNAc. Summed up: as §1
The target of experiment [20] is Gal(b1-4)GlcNAc(b1-2)Man(a1-6)[Man(a1-3)]Man(b1-4)GlcNAc(b1-4)GlcNAc. The procedure, abridged:
as §1

Shown is part of a subset that was picked to be rich in the strongest signals.

B1: Na-CTL-1 (Necator americanus) (protein)
chain: MQRSFLLLLVVLAGAWAVNTTIPLKLMGGFTPMKYQCVGRVSDIWADVLFLIESSDMITKSGFRQVIAFITATTKKMTIGQDEKQTRVGFITYGEEAKLIYDLDHWRSTEKLSDLVQKIPYVKSSGTNIAAAIALANKVFNSPTHRPNVPKVMVIVANGLKKGSQNPIPVATAFKDFGGIIITIEYTQYDNIQVPILKKIASEGYNIRSNDEDFSVRTLTNMLLQANCFCPDHYVPFRVNNPEFGCFVTAKIPSMWRDAAEMCRAVEEGKLVKVENEEKAAFIMKLVGPKKEAWIGLRYYGNKFQWTDGTKLNADDFNLWPEDIKELNGPHCVSMYQDQKDKKYYWRAGKCLEDMRYVCEVQPCSASNYCSEPVFMYRQKHRALLPAPPPPPN
As for B1, the “glycan array binding signal (z-score)” value in experiment [1] was -0.262; in [2], 0.123; in [3], -0.753; in experiment [4], -0.334; in experiment [5], -0.176; in experiment [6] it was -0.06. Besides, the “glycan array binding signal (z-score)” value in experiment [7] is 2.8; in experiment [8], -0.539; in experiment [9] it was -0.489; in experiment [10], 14.8; with Fuc(a1-4)GlcNAc it was 13.6; in experiment [11] it was -0.267. Further, the “glycan array binding signal (z-score)” value in experiment [12] was 0.692; with Gal(b1-2)Gal it was -0.582; in [13], -0.243; with Gal(b1-3)GlcNAc(b1-2)Man it was -0.258; in [14] it was 1.66; in experiment [15], -0.326. Further, the “glycan array binding signal (z-score)” value was -0.259 in experiment [16]; -0.149 in experiment [17]; 0.121 in experiment [18]; -0.602 in experiment [19]; 3.16 in [20].

These data come from the supplement of paper PMC8728848.
